According to PubChem BioAssay (NCATS):
Inconclusive results are not listed. The source made the active and inactive calls. Calls come from the whole dose curve; as a rule, active = well fitted inhibition curve with a large enough effect; inconclusive = small, poorly fitted or top-dose-only effect; inactive = no such curve, though single readings can be large or run the other way.

Assay: BET inhibitor-based combinations targeting novel dependencies in MECOM-rearranged (r) AML: HNT-34 cell line (AID 2202234); note: nearly all actives have a fitted effect of over 35% in size;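 for viability (% of control): plate controls were vehicle wells for no effect and cell-free wells for full effect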
Settings: HNT-34 AML viability, CellTiter-Glo luminescence, 48 h; series mostly up to 46 µM; viability (% of control): at the top concentration
Excerpt: Ecotropic viral insertion site 1 (EVI1) is located on chromosome 3q26.2 as part of the MECOM (MDS and EVI1 complex) locus. Under normal hematopoiesis, EVI1 is a regulator of hematopoietic stem cell maintenance and self-renewal and EVI1 levels decrease as the cells differentiate. In approximately 5-10% of de novo acute myeloid leukemia (AML) EVI1 is aberrantly expressed, including Chromosomal inv(3)(q21;q26.2) or t(3;3)(q21;q26.2) alterations (MECOM-r) that account for about 50% of AML with EVI1 overexpression 31. AMLs with high levels of EVI1 have a poor prognosis and an overall survival time averaging between 10-14 months. EVI1 overexpression confers resistance in leukemia cells, highlighting the need to develop new targeted therapies for EVI1 overexpressing AMLs. Here, we performed an unbiased chemical drug screening by evaluating the single agent activity of a collection of 2,480 oncology-focused, approved and investigational drugs (NCATS Mechanism Interrogation Plates, MIPE v5.0) against a panel of seven AML cell lines. These included four MECOM-r cell-lines (AML-191, AML-194, UCSD-AML1 and HNT-34) and three non-MECOM-r AMLs (MV4-11, OCI-AML3 and SET-2). Exploiting the mechanistic redundancy built in the library, we identified target-level sensitivities in MECOM-r AML cells and relative activity as compared to other AML subtypes.
A collection of 2480 mechanistically annotated dugs (MIPE v5.0) was used to screen four 3q26.2 rearranged AML cell lines and three non-3q26.2 rearranged AML cell lines. This library purposely exploits redundancy by including multiple inhibitors of key onco-targets, while simultaneously encompassing mechanistic diversity, targeting more than 800 distinct mechanisms of action. Briefly, cells were seeded in 5 uL of growth media using a Multidrop Combi dispenser into 1536 well white polystyrene tissue culture treated plates (Corning) at a density of 500cells/well. For each cell-line, for each of the 2480 drugs in MIPE v5.0 library, an 11-point dose curve was generated via a 1536 pin-tool. Plates were incubated for 48 hr at standard incubator conditions, covered by a stainless steel gasketed lid to prevent evaporation. Cell viability was determined by luminescence based, Cell Titer Glo assay (Promega). In detail, 3 uL of Cell Titer Glo were added to each well and plates were incubated at room temperature for 15 min with a stainless-steel lid in place. Luminescence readings were taken using a Viewlux (PerkinElmer) with a 2 s exposure time per plate. Compound dose-response curves were normalized to DMSO and empty well controls on each plate. Quantitative drug activity data from dose-response curves was determined utilizing area Under the Curve (AUC) and Z-transformed AUC (Z-AUC, a mean-centering transformation applied to each individual cell-line screened).
Potency is the fitted concentration of half-maximal effect.

| SMILES | viability (% of control) | Potency |
| --- | --- | --- |
| CC(Cc1ccc(O)c(O)c1)(NN)C(=O)O (stereo not given) | 60.7% (inactive) |  |
| Cn1ncnc1[C@H]1c2n[nH]c(=O)c3cc(F)cc(c23)N[C@@H]1c1ccc(F)cc1 |  | 166 nM (active) |
| CC(C)[C@H](O)C(=O)N[C@@H](C)C(=O)N[C@@H]1C(=O)N(C)CCc2ccccc21 | 105% (inactive) |  |
| CN1CC[C@@H](c2c(O)cc(O)c3c(=O)cc(-c4ccccc4Cl)oc23)[C@@H](O)C1 |  | 468 nM (active) |
| C[C@](N)(Cc1ccc(O)c(O)c1)C(=O)O | 82.2% (inactive) |  |
| COc1ccc(-c2cnc3c(-c4cccc5ncccc45)cnn3c2)cc1 | 102% (inactive) |  |
| OC(Cn1cncn1)(Cn1cncn1)c1ccc(F)cc1F | 111% (inactive) |  |
| S=c1nc[nH]c2nc[nH]c12 |  | 16600 nM (active) |
| CN(C)CC(=O)N1CCC(c2ccc(NC(=O)c3ncc(C#N)[nH]3)c(C3=CCCCC3)c2)CC1 |  | 10500 nM (active) |
| CCCCCN(CCC12CC3CC(CC(C3)C1)C2)C(=O)NCCCc1ccncc1 |  | 16600 nM (active) |
| CC(C)N(CCC(=O)c1ccc2ccccc2c1)Cc1ccccc1 |  | 5250 nM (active) |
| COc1ccc(-c2cc(=O)c3c(O)cc(O[C@@H]4O[C@H](CO[C@@H]5O[C@@H](C)[C@H](O)[C@@H](O)[C@H]5O)[C@@H](O)[C@H](O)[C@H]4O)cc3o2)cc1O | 103% (inactive) |  |
| NC(=O)C1CCCc2c1[nH]c1ccc(Cl)cc21 (stereo not given) | 110% (inactive) |  |
| Cc1nc(-c2ccc(OCC(C)C)c(C#N)c2)sc1C(=O)O | 85.7% (inactive) |  |
| NC(=O)c1cccc(N)c1 | 97.1% (inactive) |  |
| CC[C@@]1(O)C(=O)OCc2c1cc1n(c2=O)Cc2cc3c(CN(C)C)c(O)ccc3nc2-1 |  | 8.3 nM (active) |
| Cn1c(=O)c2c(ncn2C)n(C)c1=O | 98.4% (inactive) |  |
| COc1cccc(-c2cc(F)ccc2C2Cc3nc(N)nc(C)c3C(=O)N2)n1 (stereo not given) |  | 132 nM (active) |
| CN1CCN(Cc2ccc(NC(=O)Nc3ccc(Oc4cc(NC(=O)C5CC5)ncn4)cc3)cc2C(F)(F)F)CC1 |  | 46.8 nM (active) |
| Cc1cc(Nc2cc(N3CCN(C)CC3)nc(/C=C/c3ccccc3)n2)n[nH]1 |  | 525 nM (active) |

| SMILES | viability (% of control) | Potency |
| --- | --- | --- |
| O=C(/C=C/C#Cc1cccc(NS(=O)(=O)c2ccccc2)c1)NO |  | 723 nM (active) |
| COc1ccc(CCN2CCN(CCCc3ccccc3)CC2)cc1OC | 98.6% (inactive) |  |
| Nc1ccccc1NC(=O)c1ccc(CNC(=O)OCc2cccnc2)cc1 |  | 2350 nM (active) |
| CCC1=C(C)CN(C(=O)NCCc2ccc(S(=O)(=O)NC(=O)NC3CCC(C)CC3)cc2)C1=O (stereo not given) | 92.1% (inactive) |  |
| C[C@@]1(c2cc(-c3cncnc3)c(F)cc2F)CCSC(N)=N1 | 95.8% (inactive) |  |
| O=Nc1c(-c2c(O)[nH]c3cc(Br)ccc23)[nH]c2ccccc12 |  | 2630 nM (active) |
| CC1c2ccccc2CN1NC(=O)c1ccc(Cl)c(S(N)(=O)=O)c1 (stereo not given) | 92.3% (inactive) |  |
| OC[C@H]1O[C@@H](O[C@@H]2[C@@H](CO)O[C@](O)(CO)[C@H]2O)[C@H](O)[C@@H](O)[C@H]1O | 100% (inactive) |  |
| CN(N=O)C(=O)N[C@@H]1[C@@H](O)[C@H](O)[C@@H](CO)O[C@@H]1O | 110% (inactive) |  |
| Cn1ccc2cc3c(cc21)CCN3C(=O)Nc1cccnc1 | 104% (inactive) |  |
| Cc1oncc1C(=O)Nc1ccc(C(F)(F)F)cc1 |  | 16600 nM (active) |
| Cn1cncc1[C@@](N)(c1ccc(Cl)cc1)c1ccc2c(c1)c(-c1cccc(Cl)c1)cc(=O)n2C |  | 2.1 nM (active) |
| OC(c1cc(C(F)(F)F)nc2c(C(F)(F)F)cccc12)C1CCCCN1 (stereo not given) |  | 23500 nM (active) |
| c1ccc(-c2oc3ncnc(NC[C@@H]4CCCO4)c3c2-c2ccccc2)cc1 | 57.4% (inactive) |  |
| C[N+]1(C)[C@@H]2CC(OC(=O)[C@H](CO)c3ccccc3)C[C@H]1[C@@H]1O[C@@H]12 (stereo not given in full) | 104% (inactive) |  |
| O=C(Nc1nc2ccccc2n1CCN1CCOCC1)c1cccc([N+](=O)[O-])c1 | 80.8% (inactive) |  |
| CC(=O)[C@H]1CC[C@H]2[C@@H]3CC=C4C[C@@H](O)CC[C@]4(C)[C@H]3CC[C@]12C | 95.3% (inactive) |  |
| CN(CCOc1ccc(CC2SC(=O)NC2=O)cc1)c1ccccn1 (stereo not given) | 91.3% (inactive) |  |
| C=C1[C@H](CO)[C@@H](O)C[C@@H]1n1cnc2c(=O)[nH]c(N)nc21 | 113% (inactive) |  |
| CCCOc1ccn2c(C(C)=O)cc(-c3ccccc3S(C)(=O)=O)c2c1 |  | 18600 nM (active) |
